What was measured:
[1] = target: T1, Aspartate--tRNA(Asp/Asn) ligase (Mycobacterium tuberculosis (strain ATCC 25618 / H37Rv)) (UniProt P9WFW3); assay: Assay for Asp RNA synthetase-1 from Mycobacterium tuberculosis; format: functional; design: scale not given: direction of the effect not stated beside the values; details: 30 µM; further: in the data most compounds retested in dose-response had high values
T1 sequence (whole entry): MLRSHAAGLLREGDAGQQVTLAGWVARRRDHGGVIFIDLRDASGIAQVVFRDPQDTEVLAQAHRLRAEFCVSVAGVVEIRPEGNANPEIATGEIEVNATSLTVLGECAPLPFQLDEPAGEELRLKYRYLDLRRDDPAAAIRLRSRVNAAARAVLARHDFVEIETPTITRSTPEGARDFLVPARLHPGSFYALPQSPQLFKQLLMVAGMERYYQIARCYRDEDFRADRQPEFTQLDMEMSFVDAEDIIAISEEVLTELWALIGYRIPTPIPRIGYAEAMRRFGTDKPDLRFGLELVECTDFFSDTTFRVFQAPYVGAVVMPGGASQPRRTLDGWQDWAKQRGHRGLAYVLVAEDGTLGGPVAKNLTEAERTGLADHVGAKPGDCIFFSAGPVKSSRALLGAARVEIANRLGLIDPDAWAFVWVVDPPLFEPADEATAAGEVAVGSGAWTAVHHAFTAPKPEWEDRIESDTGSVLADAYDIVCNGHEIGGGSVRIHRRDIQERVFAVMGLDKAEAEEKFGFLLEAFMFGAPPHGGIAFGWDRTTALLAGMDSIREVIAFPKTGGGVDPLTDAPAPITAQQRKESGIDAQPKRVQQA

[2] = target: Shiga toxin 2 (Escherichia coli O157:H7) (UniProt P09385+P09386); assay: E. coli 0.157:H7 Shiga Toxin SOP - stx2 screening assay; format: functional; design: scale not given: direction of the effect not stated beside the values; details: 30 µM

Row | Structure (SMILES) | Percent Effect [1] | Percent Effect [2]
1 | CCOCC1CN(S(C)(=O)=O)Cc2ncn(CC3CC3)c21 (stereo not given) | -0.663% | -6.21%
2 | CN1CCc2nc(C3CCN(C(=O)CCC4CCCC4)CC3)ncc2C1 | 2.63% | -43.2%
3 | c1nc2n(n1)CC(NCc1csc(-c3ccsc3)n1)CC2 (stereo not given) | -1.92% | -23.2%
4 | Cc1ccc(NC(=O)c2cc(S(=O)(=O)N3CCCCC3)c[nH]2)cc1F | 1.97% | 17.8%
5 | NC(=O)NCC1CCCCN1C(=O)c1cccc(C(F)(F)F)c1 (stereo not given) | 2.58% | 11.1%
6 | CCn1nnc2cc(C(=O)N3CCCC3Cn3cc(C)cn3)ccc21 (stereo not given) | -2.54% | 0.821%
7 | CC(=O)N1CCCC(c2cnc(-c3c(C)nn(C)c3C)cn2)C1 (stereo not given) | -3.49% | -14.1%
8 | COC[C@@H]1CC[C@H]2[C@H](CCN2S(=O)(=O)c2cccc(C)c2)O1 | 3.92% | -4.66%
9 | Cc1ccsc1-c1nnc(C2CCN(Cc3ccc(F)cc3)CC2)o1 | -1.86% | -123%
10 | O=C(Cn1nc2c(cc1=O)CSCC2)NC(Cc1ccccc1)C(=O)O (stereo not given) | 0.581% | -19.5%
11 | CC(C)N1CCc2c(C#N)c(NCc3ccco3)n3cnnc3c2C1 | 3.86% | -4.38%
12 | C[C@@H]1CN(C(=O)c2cnc(C3CC3)nc2)CC[C@@]1(O)C1CCOCC1 | 1.53% | 0.847%
13 | COCCNC(=O)CCc1c(C)nn(-c2nc(C)c(C)c(=O)[nH]2)c1C | -1.79% | -2.84%
14 | CCCc1nc(C)cc(N2CCC3(CCC(=O)N(CC4CC4)C3)CC2)n1 | 3.82% | -18.5%
15 | O=C(O)[C@@H]1CN(C(=O)c2ccc3[nH]nnc3c2)C[C@H]1c1cccc(F)c1 | -0.0228% | -15.6%
16 | CNC(=O)C1(CCCc2cccnc2)CCCCN1 (stereo not given) | 0.849% | 0.867%
17 | CCC1=N[C@@]2(CC[C@@H]3CN(CC(=O)N(C)C)C[C@@H]32)C(=O)N1CC1CC1 | -4.18% | -27.3%
18 | CNC(=O)c1cnc(/C=C/c2ccc(OC)c(O)c2)s1 | 1.65% | -56.5%
19 | CC(C)C(NC(=O)Cn1ccc(=O)n(C)c1=O)c1ccc(F)cc1 (stereo not given) | 4.7% | -13.7%
20 | Cc1ccc(N2CC3(COCCN(Cc4nccs4)C3)OCC2=O)s1 (stereo not given) | 7.04% | -13.5%
21 | CC(=O)NC(C)(C)C(=O)Nc1ncc(Cc2ccc(C)c(F)c2)s1 | -1.27% | -15.4%
22 | COc1ccc(CC(=O)N2CCCC(n3cc(C)cn3)C2)cc1F (stereo not given) | -0.544% | 12.2%
23 | c1ncn(CC2CN(CC3CCCC3)CCO2)n1 (stereo not given) | 2.9% | -0.78%

Row | Structure (SMILES) | Percent Effect [1] | Percent Effect [2]
24 | CS(=O)(=O)N1CCC(c2nnc3ccc(C(=O)N4CCCC4)cn23)C1 (stereo not given) | 2% | -10.4%
25 | Cn1cc(C(=O)CC2CCCN2C(=O)c2cncc3ccccc23)cn1 (stereo not given) | -4.82% | -3.94%
26 | Cc1ccc(C(=O)N2CCC3(CCN(C(=O)c4cccnc4)C3)CC2)o1 | 5.85% | -10.6%
27 | CCOC(=O)CN1CCC(C(=O)c2cc(F)ccc2F)CC1 | -0.233% | -13.5%
28 | O=C(CCc1ccccc1)N1CCC(N2CCNC2=O)CC1 | 1.87% | 26%
29 | Cn1cc(-c2cnc(N3CCOCC3)nc2)cc1C(=O)NCCO | 8.57% | -9.13%
30 | COc1ccc2cc(C3CN(C(=O)C4CCOCC4)CCO3)ccc2c1 (stereo not given) | 0.234% | 7.44%
31 | Cc1cnc(CN2CCCC(c3cc(C(F)(F)F)[nH]n3)C2)cn1 (stereo not given) | -6.86% | 7.14%
32 | N#Cc1cccc(S(=O)(=O)N2CCCCC2CCN2CCCC2=O)c1 (stereo not given) | -2.87% | -20.4%
33 | O=C(c1ccc[nH]1)N1CCn2cc(CN3CCCC3)nc2C1 | -2.37% | 0.78%
34 | CCOC(=O)c1sc2ccsc2c1CN | -0.321% | 42.1%
35 | CCOC1CCCN(C(=O)c2sccc2-n2cnnn2)C1 (stereo not given) | -4.21% | -8.57%
36 | COc1cccc(CN2CCCC2c2c(C)nn(C)c2C)c1 (stereo not given) | 2.17% | -4.12%
37 | Cc1cccc(N2Cc3nc(=O)[nH]n3C2=O)c1 | -3.43% | -54.1%
38 | Cn1ccc(NC(=O)Cc2cccc(F)c2)n1 | 3.36% | -9.92%
39 | CC(C)N1CC(C(=O)NCCc2csc(-c3ccncc3)n2)CC1=O (stereo not given) | 2.56% | -26.5%
40 | Cc1noc([C@@H]2CC[C@@H]3[C@@H](CCN3S(=O)(=O)C3CC3)O2)n1 | 0.155% | -17.9%
41 | COc1cc(C(=O)N2CCCS2(=O)=O)cc(Cl)c1OC | -11.2% | -4.54%
42 | CC(C(=O)N1CCCC1)N1CCC(c2nccn2Cc2cscn2)CC1 (stereo not given) | 1.8% | -3.75%
43 | Cn1ccnc1CC1CCCN(C(=O)Nc2cccn(C)c2=O)C1 (stereo not given) | 2.75% | -3.01%
44 | Cc1cc(C)nc(CCNC(=O)C(c2ccc(F)cc2)N(C)C)n1 (stereo not given) | -1.5% | -52.8%
45 | Cn1ccnc1CN1CCCC(Cc2ccccn2)C1 (stereo not given) | -2.49% | -6.98%
